Test results taken from PubChem BioAssay AID1671202 (University of Kansas High Throughput Screening Laboratory, 2021).
“And” between values parts separate entries of the source, which are not always exact repeats. Identical values can stand only once. The whole screen tested about 190,000 compounds, of which about 6,900 (3.6%) were called active. No stated cut-off is given here; in the data, active means inhibition above about 50%; inactive means the rest. The sample as a whole holds a higher share of actives than the screen did. Some structures have more than one record in an assay (separate samples or runs), and their calls can disagree.

These molecules were tested against Huntingtin (Homo sapiens) (UniProt P42858) (assay: mutant huntingtin-calmodulin interaction inhibitors – biochemical, AlphaScreen, primary screen (AID 1671202;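 on inhibition: 0% = both proteins with DMSO and 100% = one protein alone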)). Conditions: AlphaScreen His-mHTT/GST-CaM binding, luminescence; at 15 µM, stronger effect = higher value.
Sequence of Huntingtin (Homo sapiens) (P42858 whole entry, looked up, stated change not applied): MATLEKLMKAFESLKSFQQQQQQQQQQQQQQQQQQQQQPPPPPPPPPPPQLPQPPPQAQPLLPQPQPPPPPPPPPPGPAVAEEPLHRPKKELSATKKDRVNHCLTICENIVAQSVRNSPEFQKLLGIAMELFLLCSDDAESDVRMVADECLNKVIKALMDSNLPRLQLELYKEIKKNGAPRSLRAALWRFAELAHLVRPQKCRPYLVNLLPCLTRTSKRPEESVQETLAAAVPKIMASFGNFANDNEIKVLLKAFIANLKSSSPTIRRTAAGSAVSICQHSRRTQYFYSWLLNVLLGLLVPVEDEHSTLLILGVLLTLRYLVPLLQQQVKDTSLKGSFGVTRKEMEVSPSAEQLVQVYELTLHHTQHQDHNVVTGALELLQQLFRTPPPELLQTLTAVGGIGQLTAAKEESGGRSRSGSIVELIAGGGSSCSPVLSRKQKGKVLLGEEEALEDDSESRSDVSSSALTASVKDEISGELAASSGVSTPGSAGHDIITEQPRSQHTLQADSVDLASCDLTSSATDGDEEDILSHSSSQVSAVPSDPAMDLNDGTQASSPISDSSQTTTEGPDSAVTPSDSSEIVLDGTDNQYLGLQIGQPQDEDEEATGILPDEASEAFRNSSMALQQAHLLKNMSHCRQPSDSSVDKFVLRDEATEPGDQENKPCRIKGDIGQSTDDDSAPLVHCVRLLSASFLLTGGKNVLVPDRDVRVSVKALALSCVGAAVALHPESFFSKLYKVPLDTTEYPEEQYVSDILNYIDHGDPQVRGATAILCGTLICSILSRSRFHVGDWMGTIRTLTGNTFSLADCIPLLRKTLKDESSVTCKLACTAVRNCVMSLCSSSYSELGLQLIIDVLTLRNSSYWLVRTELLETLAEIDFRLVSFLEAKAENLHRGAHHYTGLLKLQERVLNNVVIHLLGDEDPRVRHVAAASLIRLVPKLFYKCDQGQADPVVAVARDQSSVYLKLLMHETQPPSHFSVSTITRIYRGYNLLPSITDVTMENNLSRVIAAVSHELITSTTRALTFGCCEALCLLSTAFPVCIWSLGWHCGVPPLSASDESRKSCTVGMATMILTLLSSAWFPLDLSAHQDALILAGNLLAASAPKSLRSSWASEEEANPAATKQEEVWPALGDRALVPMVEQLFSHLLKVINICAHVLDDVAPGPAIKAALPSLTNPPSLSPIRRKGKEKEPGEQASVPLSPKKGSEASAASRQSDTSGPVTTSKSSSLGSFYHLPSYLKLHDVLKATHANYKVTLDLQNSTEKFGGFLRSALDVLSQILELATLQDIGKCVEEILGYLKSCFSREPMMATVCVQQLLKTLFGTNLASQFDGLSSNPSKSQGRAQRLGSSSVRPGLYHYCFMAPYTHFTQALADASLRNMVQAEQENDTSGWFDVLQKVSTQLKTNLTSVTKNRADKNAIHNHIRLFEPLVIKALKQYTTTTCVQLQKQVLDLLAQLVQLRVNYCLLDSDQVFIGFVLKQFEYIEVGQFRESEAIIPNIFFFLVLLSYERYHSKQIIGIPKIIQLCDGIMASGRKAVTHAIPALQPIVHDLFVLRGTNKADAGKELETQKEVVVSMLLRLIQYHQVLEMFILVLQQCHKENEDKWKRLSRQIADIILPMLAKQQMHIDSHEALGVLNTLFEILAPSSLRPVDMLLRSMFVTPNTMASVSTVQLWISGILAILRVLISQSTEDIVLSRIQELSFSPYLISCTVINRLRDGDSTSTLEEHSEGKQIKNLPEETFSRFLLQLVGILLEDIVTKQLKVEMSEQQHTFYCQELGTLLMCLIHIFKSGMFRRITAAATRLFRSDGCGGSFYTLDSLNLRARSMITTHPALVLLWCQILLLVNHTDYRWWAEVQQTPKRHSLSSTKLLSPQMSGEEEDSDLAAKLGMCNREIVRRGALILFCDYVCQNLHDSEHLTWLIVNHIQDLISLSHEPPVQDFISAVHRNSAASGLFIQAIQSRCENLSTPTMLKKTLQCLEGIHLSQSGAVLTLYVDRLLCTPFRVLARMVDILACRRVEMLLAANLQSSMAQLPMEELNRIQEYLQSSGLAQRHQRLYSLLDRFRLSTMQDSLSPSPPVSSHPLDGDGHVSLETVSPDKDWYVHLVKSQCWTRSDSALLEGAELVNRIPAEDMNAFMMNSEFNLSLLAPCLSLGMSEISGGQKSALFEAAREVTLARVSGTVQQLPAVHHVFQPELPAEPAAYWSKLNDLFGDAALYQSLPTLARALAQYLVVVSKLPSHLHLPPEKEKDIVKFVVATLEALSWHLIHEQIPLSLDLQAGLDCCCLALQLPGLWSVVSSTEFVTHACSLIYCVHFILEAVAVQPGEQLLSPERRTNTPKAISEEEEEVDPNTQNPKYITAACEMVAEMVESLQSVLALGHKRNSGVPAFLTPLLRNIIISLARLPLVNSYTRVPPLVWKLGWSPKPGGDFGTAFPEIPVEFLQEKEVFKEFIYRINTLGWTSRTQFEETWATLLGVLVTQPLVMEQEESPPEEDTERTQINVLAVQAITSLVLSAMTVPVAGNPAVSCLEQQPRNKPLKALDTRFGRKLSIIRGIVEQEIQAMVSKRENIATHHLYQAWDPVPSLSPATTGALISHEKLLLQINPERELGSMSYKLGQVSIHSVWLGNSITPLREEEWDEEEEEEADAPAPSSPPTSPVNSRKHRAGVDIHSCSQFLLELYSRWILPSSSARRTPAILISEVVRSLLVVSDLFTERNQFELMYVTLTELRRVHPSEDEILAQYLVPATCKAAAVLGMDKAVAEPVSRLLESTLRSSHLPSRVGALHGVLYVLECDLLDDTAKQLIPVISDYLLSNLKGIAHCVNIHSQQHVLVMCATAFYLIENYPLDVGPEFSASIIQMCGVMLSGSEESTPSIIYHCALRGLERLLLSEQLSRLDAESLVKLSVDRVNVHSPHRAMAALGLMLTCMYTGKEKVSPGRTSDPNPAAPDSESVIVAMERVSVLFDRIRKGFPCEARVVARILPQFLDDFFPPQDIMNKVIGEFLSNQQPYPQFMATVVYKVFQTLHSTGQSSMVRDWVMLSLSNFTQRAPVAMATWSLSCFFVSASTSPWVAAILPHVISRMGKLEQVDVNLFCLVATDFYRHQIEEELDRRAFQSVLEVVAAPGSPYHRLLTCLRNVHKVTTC

Compound | inhibition
O=C1NC(c2ccncc2)Nc2sc3c(c21)CCCC3 (configuration not stated) | 16% (inactive)
COc1cccc(/C=C(\C#N)c2nc3ccc(C)cc3[nH]2)c1OC | 6.1% (inactive)
CCc1cc(C(=O)Nc2ccccc2)no1 | -4.5% (inactive)
COc1ccc(C(=O)Nc2cccc(NC(=O)c3ccc(Cl)cc3Cl)c2)cc1 | 4.1% (inactive)
COc1ccc(-n2c(-c3cccc([N+](=O)[O-])c3)cn3c4c(=O)n(C)c(=O)n(C)c4nc23)cc1 | 4% (inactive)
COc1ccccc1NC(=O)N1CCC2(CC1)NC(=O)c1cc(F)ccc1N2C | -0.74% (inactive)
CSc1cccc(NC(=O)c2ncn[nH]2)c1 | 0.6% (inactive)
CN1CCC(CCNC(=O)c2ccc3[nH]c4c(c3c2)CN(C(=O)C2CCC2)CC4)CC1 | 4.82% (inactive)
COc1ccc(NC(=O)C2CCN(c3cnn(C)c(=O)c3)CC2)c(OC)c1 | 36.1% (inactive)
COc1cccc(-c2nc(C3CCN(S(=O)(=O)c4cccc(Cl)c4C)CC3)no2)c1 | -1.63% (inactive)
O=C(c1ccccn1)N1CCC2(C1)NCc1ccccc1NC2=NCc1ccccc1 (configuration not stated) | 12.6% (inactive)
Cn1cccc1/C=N/NC(=O)CCCCCCC(=O)N/N=C/c1cccn1C | inactive
COc1cccc(C(=O)N2CCC(Oc3nc4c(C)ccc(C)c4s3)CC2)c1OC | 64.4% (active)
CCOC(CNC(=O)c1ccc2c(c1)nc(C)n2-c1cc(Cl)ccc1OC)OCC | 52% (active)
CC(C)CNC(=O)C1CCN(c2nc3ccc(-c4ccncc4)nc3s2)CC1 | 4.07% (inactive)
CSc1cccc(NC(=O)NCCNc2cc(-n3ccnc3C)nc(C)n2)c1 | 99.9% (active)
O=C1OC(c2ccco2)=N/C1=C/c1ccc2c(c1)OCO2 | 29% (inactive)
O=C(Cc1ccc(Cl)cc1)N1CCN(c2ccc(Cl)cc2[N+](=O)[O-])CC1 | 58.1% (active) and 44% (inactive)
Cc1cc(C(=O)N2CCC(CCOc3ccc(F)cc3)CC2)no1 | -3.47% (inactive)
CC1C(=O)N(c2ccc(Br)cc2)CCN1C(=O)C1CCCC1 (configuration not stated) | -6.1% (inactive)
COc1ccccc1N1CCN(C(=O)Cc2csc(Nc3nc(C)cc(C)n3)n2)CC1 | 65% (active)
CC(Cc1c[nH]c2ccccc12)NC(=O)c1ccncc1 (configuration not stated) | 2.9% (inactive) and 3% (inactive)
COc1ccc(C2C3=C(CC(C)(C)CC3=O)N=C3c4ccccc4C(=O)C32)cc1 (configuration not stated) | 62% (active)

Compound | inhibition
COc1cccc(OC)c1OCCOc1cccc(Cl)c1Cl | -101% (inactive)
COc1ccccc1CC(=O)N1CCCC2(C1)Nc1cccnc1NC2=NC1CCCC1 (configuration not stated) | 16.8% (inactive)
O=C(NCCSc1c[nH]c2ccccc12)c1ccc(Cl)c([N+](=O)[O-])c1 | 37% (inactive)
COC(=O)C(C)Oc1ccc2c(c1)OC(=Cc1ccccc1C)C2=O (configuration not stated) | 0.9% (inactive)
Cc1nc(-c2ccc(N3CCN(C(=O)C4CCCO4)CC3)nc2)no1 (configuration not stated) | -5.6% (inactive)
O=C(Cc1ccc(F)cc1)NC1CCCC1 | -1.1% (inactive)
Cc1cc(OCC(=O)N2N=C(C(F)(F)F)CC2(O)C(C)(C)C)ccc1Cl (configuration not stated) | 100% (active)
CCOCCCNC(=O)C1(C)CCC(=O)N1c1ccc(F)cc1C (configuration not stated) | -2.61% (inactive)
CC1(C)C2CCC1(C)C(OCC(O)CN1CCOCC1)C2 (configuration not stated) | 2.6% (inactive)
COCCN=C1Nc2ccccc2NC12CCCN(C(=O)CSc1ccccc1)C2 (configuration not stated) | 76.2% (active)
CCNc1cc(N2CCC(CCC(=O)NCC(C)C)CC2)ncn1 | 0.14% (inactive)
COc1cc(NCCCCN2C(=O)c3ccccc3C2=O)c2nccc(C)c2c1 | 4% (inactive)
Cc1ccccc1-n1ccn(CC(=O)NCc2ccco2)c(=O)c1=O | 1% (inactive)
Cc1nc2c(c(NCC3CCCO3)n1)CCC2 (configuration not stated) | -7.6% (inactive)
COc1ccc([N+](=O)[O-])cc1-n1c(C)ccc1C | 51.9% (active)
COc1ccc(N2CCN(CC(O)COC3CC4CCC3(C)C4(C)C)CC2)cc1 (configuration not stated) | 64.3% (active)
O=C(NC(C(=O)N1CCCCC1)C12CC3CC(CC(C3)C1)C2)c1ccc(F)cc1 (configuration not stated) | 2.5% (inactive)
CCN(CC)CCCNC(=O)c1c(O)c2cc(F)cc3c2n(c1=O)C(C)CC3 (configuration not stated) | 98% (active)
O=C1CCN(Cc2ccc([N+](=O)[O-])cc2)CCN1[C@H](CO)Cc1ccccc1 | 6.4% (inactive)
Cc1ccc(OCC(O)CNC2CCCCC2)cc1 (configuration not stated) | -7.1% (inactive)
Cc1ccc2nc3sc(C(=O)N4CCN(C(=O)c5ccco5)CC4)cc3c(=O)n2c1 | 12.9% (inactive)
Cc1ccccc1CNC(=O)C1(C)CCCN(C(=O)c2cccc(Cl)c2)C1 (configuration not stated) | 19.4% (inactive)
COCCOCC1CCN(C(=O)c2cccc(N(C)C)c2)CC1 | -11.5% (inactive)

Compound | inhibition
Cc1ccc2nc(/C(C#N)=C/c3cc(Cl)cc4c3OCOC4)[nH]c2c1 | -7% (inactive)
Cc1onc(-c2ccccc2)c1C(=O)Nc1ccc(S(N)(=O)=O)cc1 | -0.8% (inactive)
COc1ccc(-c2ccc(CN3C(CC(C)C)C(=O)N(Cc4cn(CC5CCCCC5)nn4)CCS3(=O)=O)cc2)cc1 (configuration not stated) | 3.9% (inactive)
CC(C)(C)NC(=O)c1ccc2c(c1)CCN2C(=O)C1CC1 | -4.5% (inactive)
CCC(=O)Nc1ccc(S(=O)(=O)N2CCN(C)c3ccccc32)cc1 | -1.8% (inactive)
Cc1ccccc1-n1cnc(C(=O)NCCC(C)C)n1 | -3% (inactive)
O=C(Cc1ccc(F)cc1Cl)N1CCCC1c1cccc(F)c1 (configuration not stated) | -1.36% (inactive)
CC(=O)c1ccc(OCC(O)CNC2CCCC2)cc1 (configuration not stated) | -0.4% (inactive)
Cc1ccccc1N1CCN(C/C=C/c2ccccc2[N+](=O)[O-])CC1 | 35.9% (inactive)
N=C1S/C(=C\c2ccc(N3CCOCC3)cc2)C(=O)N1c1ccccc1Cl | 39% (inactive)
O=[N+]([O-])c1ccc(SCCO)c2ncccc12 | 6% (inactive)
Cn1nc(COc2ccccc2)c2c1CCN(C(=O)Nc1ccccc1F)C2 | 16.9% (inactive)
COc1cc(/C=C2/SC(=O)NC2=O)cc(Br)c1O | 7% (inactive)
COc1cccc(C2Nc3ccc(C(=O)O)cc3C3C=CCC32)c1OC (configuration not stated) | 15% (inactive)
COc1cccc(Nc2nc(-c3ccc(Cl)cc3)cs2)c1 | 82.2% (active)
COc1ccc(-c2c(C)cc3oc(=O)cc(-c4ccccc4)c3c2C)cc1F | -2.4% (inactive)
CCOc1cc(/C=C2\NC(=O)NC2=O)cc(Cl)c1OC(C)C | 14% (inactive)
O=C(Nc1ccc(F)cc1)c1cc(S(=O)(=O)NCCc2ccc(Cl)cc2)ccc1F | 61% (active)
O=C1OC(/C=C/c2cccc(Cl)c2Cl)=NC/1=C\c1coc2ccccc2c1=O | 6% (inactive)
CCCNc1cc(N2CCCC(CCC(=O)N3CCN(CCC)CC3)C2)ncn1 (configuration not stated) | 5.87% (inactive)
CCCCCCN1CCS(=O)(=O)N(Cc2ccc(C(F)(F)F)cc2)C(C(=O)OC)C1 (configuration not stated) | -0.1% (inactive)
CC(NC(=O)COc1ncccn1)c1ccccc1 (configuration not stated) | -13.9% (inactive)
CC1=C(C#N)C(=O)NC(=O)/C1=C\c1ccc(-c2ccc(Cl)c(C(=O)O)c2)o1 | 13% (inactive)

Compound | inhibition
O=C(Nc1ccccc1I)c1ccccc1F | -15.8% (inactive) and -24% (inactive)
Cc1ccccc1C1=N/C(=C\c2ccc(Br)cc2)C(=O)O1 | -1% (inactive)
Cc1cccc(-c2cc3n(n2)CCCN(C(=O)C(C)Oc2ccccc2)C3)c1 (configuration not stated) | 42.9% (inactive)
Cc1cc(C)c(NC(=O)CNC(C)(C)C)c(C)c1 | -2.1% (inactive)
COc1ccc(C(CCN2CCOCC2)c2c(OC)cc(OC)c3c2OC(=O)CC3c2ccc(OC)cc2)cc1 (configuration not stated) | 71.6% (active)
Oc1cccc(N=Cc2cc(Cl)cc(Cl)c2O)c1 | 98% (active)
CCCn1c(C2CCN(C(=O)CCC3CCCC3)C2)nc2cccnc21 (configuration not stated) | 19.8% (inactive)
O=C(CN1C(=O)C(c2ccccc2)=NC12CCCCC2)Nc1ccc(Cl)cc1 | 50.9% (active)
COc1cccc(CN2CCOCC2)c1OC | -5.1% (inactive)
COc1cc(CN2CCN(Cc3cc(OC)c(OC)cc3OC)CC2)cc(OC)c1 | 7.3% (inactive)
CCC(NC(=O)c1ncn[nH]1)c1ccccc1 (configuration not stated) | 89.5% (active)
Cc1ccc(C(=O)N2CCC(CCNS(=O)(=O)c3ccc(C(C)C)cc3)CC2)cc1 | 53.6% (active)
CCn1cnnc1C1CCCCN1C(=O)c1cnccn1 (configuration not stated) | 0.74% (inactive)
CS(=O)(=O)c1ccc2nc(NC(=O)/C=C/c3ccccc3)sc2c1 | 76% (active)
OC(COCC12CC3CC(CC(C3)C1)C2)CN1CCc2ccccc2C1 (configuration not stated) | 35.2% (inactive)
CC(CC(=O)N1CCN(c2nc3ccccc3n(C)c2=O)CC1)c1ccccc1 (configuration not stated) | 3.2% (inactive)
CC(C)N(c1snnc1N)C(C)C | -2.94% (inactive)
O=C(Nc1ccc(N2CCN(C(=O)C3CCCC3)CC2)nc1)c1ccc(F)cc1F | 1.5% (inactive)
Cc1ccc(NC(=O)Cn2cccc2-c2nnc(C3CCC3)o2)cc1 | 12.1% (inactive)
CCS(=O)(=O)NCc1nnnn1-c1ccc(F)c(F)c1 | -8.6% (inactive)
CCC(c1ccccc1)c1nc(-c2ccc3nnn(C)c3c2)no1 (configuration not stated) | -20.7% (inactive)
O=C(NCc1nnc2n1CCCC2)c1ccc2c(c1)OCO2 | -5.87% (inactive)
CN(Cc1cn(Cc2ccc(C(F)(F)F)cc2)nn1)C1CN(Cc2cn(Cc3ccc(C(F)(F)F)cc3)nn2)S(=O)(=O)C1 (configuration not stated) | 10.9% (inactive)
